Measured values as given in publication PMC4336329 (PLoS ONE, 2015).
Out of some 310,000 compounds screened, about 14,000 (4.5%) showed an effect of 50% or more. Effects have a minus sign here. Shown is part of a subset that was picked to be rich in strong results.

Biological target: human ether-à-go-go-related gene (hERG) potassium channel (human, UniProt Q12809)
Assay: primary screen, population patch clamp on CHO cells stably expressing hERG; higher = less effect of the substance
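Also: peak tail current of the secondary pulse compared with the same well before compound.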

human ether-à-go-go-related gene (hERG) potassium channel, sequence (Q12809 whole entry, looked up): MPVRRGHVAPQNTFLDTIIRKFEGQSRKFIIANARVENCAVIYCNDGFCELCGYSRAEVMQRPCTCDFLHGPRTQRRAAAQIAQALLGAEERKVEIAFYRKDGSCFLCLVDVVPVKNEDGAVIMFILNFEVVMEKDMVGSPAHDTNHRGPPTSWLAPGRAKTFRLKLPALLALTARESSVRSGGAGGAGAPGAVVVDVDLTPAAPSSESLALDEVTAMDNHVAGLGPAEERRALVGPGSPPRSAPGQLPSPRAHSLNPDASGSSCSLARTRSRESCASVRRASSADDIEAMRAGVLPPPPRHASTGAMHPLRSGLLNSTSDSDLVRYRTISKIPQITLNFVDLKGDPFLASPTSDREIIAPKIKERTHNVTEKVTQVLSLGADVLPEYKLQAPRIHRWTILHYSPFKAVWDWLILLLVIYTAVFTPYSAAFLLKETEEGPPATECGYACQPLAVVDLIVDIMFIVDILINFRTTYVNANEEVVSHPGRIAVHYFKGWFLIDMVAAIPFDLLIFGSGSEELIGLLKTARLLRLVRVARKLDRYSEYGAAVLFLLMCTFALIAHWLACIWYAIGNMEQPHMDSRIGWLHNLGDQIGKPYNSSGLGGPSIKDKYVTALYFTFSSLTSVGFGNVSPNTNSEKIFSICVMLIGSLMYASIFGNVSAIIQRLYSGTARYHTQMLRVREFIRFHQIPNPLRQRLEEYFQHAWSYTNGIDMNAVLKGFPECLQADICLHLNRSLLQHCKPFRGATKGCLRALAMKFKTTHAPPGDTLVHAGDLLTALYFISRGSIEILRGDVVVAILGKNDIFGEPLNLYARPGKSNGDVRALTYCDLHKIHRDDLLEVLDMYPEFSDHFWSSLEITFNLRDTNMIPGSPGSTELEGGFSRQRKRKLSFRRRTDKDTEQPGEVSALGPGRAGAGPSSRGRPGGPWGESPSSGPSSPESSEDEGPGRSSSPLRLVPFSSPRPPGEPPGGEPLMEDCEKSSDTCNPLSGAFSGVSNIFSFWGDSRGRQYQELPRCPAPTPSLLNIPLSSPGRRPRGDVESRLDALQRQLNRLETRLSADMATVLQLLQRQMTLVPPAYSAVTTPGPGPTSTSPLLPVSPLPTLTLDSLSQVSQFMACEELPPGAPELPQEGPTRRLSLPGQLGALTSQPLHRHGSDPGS

| Compound | hERG current change (%, negative = inhibition) at 10uM [%] |
| --- | --- |
| CCOc1ccc(NC(=O)NCCCn2c(C)nc3cc(C)c(C)cc32)cc1 | -55.5 |
| O=[N+]([O-])c1ccc(NC2CCN(Cc3ccccc3)CC2)c([N+](=O)[O-])c1 | -85.4 |
| Cc1ccc(S(=O)(=O)N(C)c2ccc(OCC(=O)N3CCCC(C(F)(F)F)C3)cc2)cc1 (stereo not drawn) | -39.9 |
| CC1CCN(C2CC(=O)N(c3ccccc3)C2=O)CC1 (stereo not drawn) | 8.4 |
| C=CCOc1ccc(CN(C)C(=O)C2CCCO2)cc1 (stereo not drawn) | 2.34 |
| CC(C)Cc1ccc(CN2CCCC(NC(=O)Cn3cnnn3)C2)cc1 (stereo not drawn) | -26.5 |
| O=C(CN1CCCC1)N/N=C/c1ccc(-c2cccc(Cl)c2)o1 | -62.2 |
| COc1ccc(C(=O)NCCc2ccccc2F)cc1OC1CCN(C(C)=O)CC1 | 4.19 |
| CCOC(=O)C1C(=O)C=C(c2ccc([N+](=O)[O-])cc2)CC1c1ccccc1 (stereo not drawn) | -63.5 |
| CC1CN(C(=O)c2cccc(S(=O)(=O)N3CCN(c4ccc(F)cc4)CC3)c2)CC(C)O1 (stereo not drawn) | -45.4 |
| Fc1ccccc1-c1nc(NCCCN2CCOCC2)c2ccccc2n1 | -45.9 |
| COc1ccc(CSc2nc(N3CCOCC3)c3c(c2C#N)CC(C)(C)OC3)cc1 | -14.5 |
| Cc1ccc2cc3cc(C(=O)NC4CC4)oc3nc2c1 | 8.43 |
| Cc1c(Cl)c([N+](=O)[O-])nn1CC(=O)Nc1ccc2c(c1)OCO2 | 18.4 |
| O=C(c1cccs1)c1coc2ccc(O)c(CN3CCOCC3)c12 | -69.1 |
| COc1cccc(C(=O)CSc2nc3ccccc3n2CC(=O)N(C(C)C)C(C)C)c1 | -5.36 |
| CCOc1ccccc1Oc1coc2cc(OCC(=O)O)ccc2c1=O | 24.3 |
| CCCCOc1ccc(-c2csc(N)n2)cc1[N+](=O)[O-] | 11.2 |
| N#CCc1ccc(NC(=O)c2ccc(S(=O)(=O)N3CCOCC3)cc2)cc1 | 1.97 |
| Cc1ccc2nc(C)n(-c3ccc(F)cc3)c(=O)c2c1 | 21.3 |
| COc1ccc(C2=NN(c3ccccc3)C(c3cn(CCC(=O)O)nc3-c3ccccc3)C2)cc1 (stereo not drawn) | 1.09 |
| Cc1ccc(NC2=NCC(=O)N2C2CCCC2)cc1.Cl | 14.7 |

| Compound | hERG current change (%, negative = inhibition) at 10uM [%] |
| --- | --- |
| O=C(COc1ccc(Cl)cc1)Nc1cccc(-c2ccc3nncn3n2)c1 | -51.9 |
| CCN(CC(=O)NCc1cccs1)C(=O)c1ccc(S(=O)(=O)N(CC)c2ccccc2)cc1 | -61.4 |
| COc1ccccc1OCC(O)CN1CCN(C(=O)c2ccccc2)CC1.Cl (stereo not drawn) | 1.39 |
| O=C(c1cc(-c2ccc(Cl)cc2)nc2ccccc12)N1CCOCC1 | -68.8 |
| COCCCNC(=O)CCc1nnc2ccc(N3CCC(C)CC3)nn12 | 10.9 |
| CCn1c(SCC(=O)Nc2cc(C)c(Cl)cc2OC)nnc1-c1ccco1 | -4.93 |
| COC(=O)Cc1[nH]n(-c2nc3ccccc3s2)c(=O)c1C(C)=O | 21.6 |
| Cc1ccc(NC(=O)CN(C)C(=O)c2ccc(Sc3nncn3C)c([N+](=O)[O-])c2)cc1 | -40.3 |
| Cc1ccc(CN2CC[C@H]3C=CCc4cccc(c43)C2)cc1 | -22.1 |
| O=C(O)c1cccnc1Nc1ccc(Cl)cc1 | 25 |
| CNC(=O)N1c2ccccc2NC(=O)CC1C (stereo not drawn) | 9.32 |
| O=C(NCc1ccc2c(c1)OCO2)C1CCN(Cc2cnn(-c3ccccc3)c2-n2cccc2)CC1 | -49.2 |
| C=CCn1c(=N)c(C(=O)NCCCOC)cc2c(=O)n3cccc(C)c3nc21 | -73.5 |
| CCCCNC(=O)Cn1cnc([N+](=O)[O-])n1 | 10.8 |
| CCOc1ccc(-c2cc(C(=O)N3CCN(c4ccccn4)CC3)c3ccccc3n2)cc1 | 2.79 |
| Cc1ccc(-c2c[n+](CC(=O)Nc3ccccc3C)c3n2CCC3)cc1.[Cl-] | -5.42 |
| N#Cc1cccc(NC(=O)Cc2ccccc2)c1 | 13.6 |
| CCOc1cc(C=O)cc(Br)c1OCC(N)=O | 2.71 |
| COC(=O)/C(=C/c1ccc(F)cc1)NC(C)=O | -0.211 |
| CCOc1ccc(NC(=S)N2CCN(S(=O)(=O)c3ccccc3)CC2)cc1 | -31.6 |
| N#CCCn1cc(C(=O)Nc2ccc(C(=O)O)cc2)c(-c2cc3ccccc3o2)n1 | 10.7 |
| Cn1c(N=Nc2ccccc2)nc2ccccc21 | 4.08 |

| Compound | hERG current change (%, negative = inhibition) at 10uM [%] |
| --- | --- |
| CCCCCn1nc(C)c(/C=N/NC(=O)c2ccoc2C)c1C | -43.8 |
| COc1ccc(CN2CCNC(=O)C2CC(=O)NC2CCCCCCC2)cc1C (stereo not drawn) | 15.8 |
| COc1ccc2cc(CN(Cc3ccco3)Cc3nnnn3C3CCCCC3)c(=O)[nH]c2c1 | -19.4 |
| Cc1nc2ccccc2c(=O)n1-c1ccc(F)cc1F | 3.52 |
| CCC(c1nnnn1C(C)(C)C)N1CCN(Cc2ccccc2OC)CC1.Cl (stereo not drawn) | -19.2 |
| OC1(c2ccc(Br)cc2)CN(c2ccccc2)C2=[N+]1CCS2.[Br-] (stereo not drawn) | -19.5 |
| Cc1ccc(N(C(=O)Cc2cccs2)C(C(=O)NCC2CCCO2)c2ccncc2)cc1 (stereo not drawn) | 11.5 |
| COCCCNc1ncnc2c1nc1n2CCCC1 | 18.6 |
| CCN(CC)C(=O)CSc1nnc2sc3ccccc3n12 | 14.8 |
| CC(C)(C)c1ccc(S(=O)(=O)Nc2ccc(C(=O)N3CCCC3)cc2)cc1 | -61.9 |
| O=c1c2ccccc2nnn1CSc1nnc(-c2cccnc2)n1-c1ccccc1F | 11.5 |
| CC(C)N1CCN(CC2COc3ccccc3O2)CC1.Cl (stereo not drawn) | -19.4 |
| O=C(/C=C/c1cn(-c2ccccc2)nc1-c1ccc2c(c1)OCCO2)NCCO | -51.1 |
| CCOc1ccccc1C(=O)NCCCCNC(=O)c1ccccc1OCC | -31.4 |
| COc1ccc(CN2CCC(C(N)=O)CC2)cc1OCc1ccccc1.O=C(O)C(=O)O | -19.1 |
| N/C(=N\OC(=O)c1ccc(=O)n(Cc2ccc(Cl)cc2)c1)c1ccccn1 | -33.2 |
| COc1ccc(CCNCc2cc3ccc(C)cc3[nH]c2=O)cc1OC | -73.6 |
| COc1ccc(N2CCN(C(CNC(=O)COc3ccccc3)c3ccco3)CC2)cc1 (stereo not drawn) | -67 |
| COc1cnn(-c2ccc(C)cc2)c(=O)c1SCc1ccccc1 | -20.9 |
| Cn1nc(C(=O)Nc2cccc(C(=O)NC3CC3)c2)c2ccccc2c1=O | -35.3 |
| C=CCn1c(SCC2CCCCO2)nc2sc(CC)cc2c1=O (stereo not drawn) | -2.19 |
| CCN(CC)CCNC(=S)Nc1ccc2nc(N3CCOCC3)cc(C)c2c1 | 11.7 |

| Compound | hERG current change (%, negative = inhibition) at 10uM [%] |
| --- | --- |
| O=C(OCc1cccnc1)C1=Cc2ccccc2OC1 | -64.9 |
| CC(C)C[C@H]1CN=C(Nc2ccccc2)N1CC1CCCCC1 | -45.7 |
| C=CCn1c(NCc2ccccc2OC)nc2ccccc21 | -18.9 |
| OCC1OC(n2cnc3ccccc32)CC1O (stereo not drawn) | 10.8 |
| COc1cc(C(=O)NCc2ccc(S(N)(=O)=O)cc2)ccc1OCC(=O)Nc1cccc(C(F)(F)F)c1 | 15.5 |
| CN(CCc1nc2ccccc2[nH]1)Cc1nc(CC2CC2)no1 | -13.7 |
| Cc1ccc(C)c(S(=O)(=O)N2CCN(C(=O)Nc3ccccc3)CC2)c1 | -26.1 |
| O=C(Cn1cnc2ccccc21)Nc1ccc(F)c(F)c1 | 8.41 |
| COc1ccc(C2Nc3ccccc3C(=O)N2NC(=O)c2ccccc2)cc1OC (stereo not drawn) | 3.24 |
| CN(C)/C=N/c1cnc(C(=O)c2ccc(Cl)cc2)n1C | 5.58 |
| COc1ccc(-c2ccc(N(C)C)cc2)cc1[C@H]1[C@H]2C=CC[C@@H](C)[C@@H]2C(=O)N1Cc1ccccc1 | 10.1 |
| Cc1ccc(C)n1-c1ccc(N2CCOCC2)nc1 | -1.52 |
| CCS(=O)(=O)c1ccc2oc(Nc3ccc(OC)c(OC)c3)nc2c1 | 8.05 |
| Cc1nc2c(ccc3nc(NC(=O)c4ccc(S(=O)(=O)N(C)C)cc4)sc32)s1 | 15.2 |
| Cc1cccc(CN2CCC(n3nccc3NC(=O)c3ccccc3C)CC2)n1 | -19.9 |
| COc1cc(CNCc2ccccn2)ccc1OCc1ccc(Cl)cc1.Cl | -56.8 |
| CCOC(=O)C1CCCN(C(=O)c2cc(-c3ccccc3)nc3ccccc23)C1 (stereo not drawn) | -9.9 |
| CCCNC(=S)NC1CC2CCCC(C1)N2CC(C)C.Cl (stereo not drawn) | 13.1 |
| CCOC(=O)c1ccc(-n2ccnc2)c(NC(=O)c2ccc(Cl)cc2)c1 | -66.2 |
| O=S(=O)(NCCc1ccncc1)c1ccccc1 | 4.04 |
| Cc1ccc(S(=O)(=O)n2nc(C)c(Br)c2C)c(C)c1C | 20.8 |
